Screens as filed in PubChem.
An excerpt weighted towards active compounds, which were near 2.4% of everything screened.
L3MBTL1 block – qHTS Assay for the Inhibitors of L3MBTL1 | AlphaScreen L3MBTL1–H3K9me1 peptide binding | Potency, µM (top dose mostly 57.1 µM), without a hit: top-dose activity, negative = inhibition, hits mostly inhibitors | 0.66% of 230,000 active | AID 485360, 2010; also: % is scaled to controls: 0 for no effect and ±100 for the full control effect; nearly all actives have a fitted effect of over 60% in size
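AlphaScreen assay: L3MBTL1 (50 nM final) was preincubated 30 min at room temperature with biotinylated H3(1-15)K9me1 peptide (75 nM final), then 30 min with library compounds; streptavidin donor and nickel chelate acceptor beads (10 ug/mL final) added, 30 min dark.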
POLI inh – qHTS for Inhibitors of Polymerase Iota. DNA polymerase iota (Homo sapiens), Q9UNA4. Pol iota fluorescent replication assay, 10 min. Potency, µM (titrated, usually from 115 µM), inactives show at the highest dose activity, negative = inhibition, actives largely listed as inhibitors. 1% of 390,000 active. AID 588590, 2011
Target sequence (Q9UNA4 whole entry, looked up): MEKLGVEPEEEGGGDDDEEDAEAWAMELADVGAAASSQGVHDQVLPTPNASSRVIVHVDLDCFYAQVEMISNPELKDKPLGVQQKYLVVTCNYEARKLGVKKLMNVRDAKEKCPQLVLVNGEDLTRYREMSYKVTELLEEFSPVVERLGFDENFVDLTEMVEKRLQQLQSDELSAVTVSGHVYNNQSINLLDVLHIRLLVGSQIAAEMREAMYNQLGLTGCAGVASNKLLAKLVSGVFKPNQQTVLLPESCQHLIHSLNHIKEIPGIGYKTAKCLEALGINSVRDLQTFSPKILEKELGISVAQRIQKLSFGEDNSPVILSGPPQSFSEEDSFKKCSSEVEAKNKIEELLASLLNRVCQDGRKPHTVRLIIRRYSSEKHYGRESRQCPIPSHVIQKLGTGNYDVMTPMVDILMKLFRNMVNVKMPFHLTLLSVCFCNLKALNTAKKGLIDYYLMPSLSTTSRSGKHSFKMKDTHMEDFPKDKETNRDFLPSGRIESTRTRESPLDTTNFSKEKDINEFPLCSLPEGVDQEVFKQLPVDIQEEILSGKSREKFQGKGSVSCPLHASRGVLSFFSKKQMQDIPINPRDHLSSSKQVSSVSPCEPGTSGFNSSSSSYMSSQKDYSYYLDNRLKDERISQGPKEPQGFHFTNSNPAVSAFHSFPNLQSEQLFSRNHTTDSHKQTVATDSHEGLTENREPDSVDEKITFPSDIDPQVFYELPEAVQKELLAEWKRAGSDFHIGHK
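Fluorescent replication assay read twice, at 0 min and 10 min after adding 50 nM (final) substrate. Enzyme (10 nM) and compounds were first incubated 15 min at room temperature; enzyme-free buffer wells were negative controls.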
POLB inh – qHTS Assay for Inhibitors of DNA Polymerase Beta; Pol beta primer extension/strand displacement, fluorescence kinetic; P06746; AID 485314, 2010; Potency, µM (highest dose often 114 µM), for the others: at the highest dose activity change, negative = inhibition, usual class: inhibitors; 1.3% of 340,000 active; also: % is scaled to controls: 0 for no effect and ±100 for the full control effect
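Kinetic readout of DNA synthesis with strand displacement by Pol beta. Compound and 10 nM enzyme sit 15 min at room temperature; 50 nM substrate starts the reaction, read immediately and at 10 min.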
Pol eta inh-1 – qHTS for Inhibitors of Polymerase Eta | DNA polymerase eta (Homo sapiens), Q9Y253 | recombinant Pol eta, fluorescent DNA replication assay | Potency, µM (doses to about 114 µM), for inactives: at the top dose activity change, negative = inhibition, hits mostly inhibitors | 1.2% of 390,000 active; also: % is scaled to controls: 0 for no effect and ±100 for the full control effect
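Pol eta at 10 nM preincubated with compounds 15 min at room temperature; reaction started with fluorescent substrate (50 nM final) and read kinetically at 0 and 10 min.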
Pol kappa inh-1 – qHTS for Inhibitors of Polymerase Kappa. 0.53% of 400,000 active. Potency, µM (top dose mostly 107 µM), without a hit: top-dose activity, negative = inhibition, usual class: inhibitors. purified Pol kappa, fluorescent DNA synthesis assay, 10 min. DNA polymerase kappa (Homo sapiens), Q9UBT6; also: % is scaled to controls: 0 for no effect and ±100 for the full control effect
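10 nM Pol kappa was preincubated with compounds for 15 min at room temperature. Reaction started with 50 nM (final) substrate. Fluorescence read kinetically at 0 and 10 min.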
HEK293 viability – Secondary Assay for Inhibitors of Human Galactokinase (GALK): HEK-293 Cell Viability Assay; Potency, µM (top dose mostly 46.1 µM), for inactives: top-dose activity change, negative = cytotoxicity, most hits filed as inhibitors; 10% of 170 active; HEK-293 viability, ATP luminescence (CellTiter-Glo), 24/48 h; shares compounds with Pol eta inh-1; also: % is scaled to controls: 0 for no effect and ±100 for the full control effect
Pol kappa inh-2 – qHTS for Inhibitors of Polymerase Kappa: Confirmatory Assay for Cherry-picked Compounds; 76% of 920 active; Potency, µM, most hits filed as inhibitors; shares compounds with Pol eta inh-1; purified Pol-kappa, fluorescent strand-displacement substrate
Pol eta inh-2 – qHTS for Inhibitors of Polymerase Eta: Confirmatory Assay for Cherry-picked Compounds. shares compounds with Pol eta inh-1. Pol eta primer extension, TAMRA/BHQ fluorescence, 10 min. Potency, µM, usual class: inhibitors. 64% of 2,600 active. AID 720502, 2013
Numbers without * were called inactive; ? = inconclusive; . = no result given; [ ] = dose if it differs, or a comment. Calls follow the shape of the dose curve; as a rule, active = well fitted curve in the direction sought with a large enough effect; inconclusive = small, poorly fitted or top-dose-only effect, or another doubt; inactive = no such curve, though single readings can be large; an effect the other way counts as inactive or inconclusive. Potency is read from the fitted curve at half-maximal effect.

SMILES | L3MBTL1 block | POLI inh | POLB inh | Pol eta inh-1 | Pol kappa inh-1 | Pol eta inh-2 | others
Cc1cc(NS(=O)(=O)c2ccc(NC(=O)COc3ccccc3[N+](=O)[O-])cc2)no1 | . | 35µM* | 18µM* | 20µM* | ? | 67*
CC12CCC(CC1O)C2C(=O)O (configuration not stated) | . | . | . | -8% | . | .
Cc1cc(C)c2c(CC(=O)Nc3ccc(S(=O)(=O)Nc4nc(C)cc(C)n4)cc3)coc2c1 | . | 4% | -10% | -4% | -19% | .
CCOc1ccc(C(c2c(O)cc(C)n(CCOC)c2=O)N2CCN(c3ccccc3F)CC2)cc1 (configuration not stated) | . | 12% | 1% | -13% | -3%[60.1 µM] | .
O=C1CC(c2ccc(O)c(O)c2)Oc2cc(O)cc(O)c21 (configuration not stated) | . | 50µM* | ? | 22µM* | 16µM* | 76*
O=C(Nc1nc2ccc(S(=O)(=O)N3CCCC3)cc2s1)c1ccc(F)cc1 | . | -22% | 4% | 0% | -23% | .
COc1ccc(-n2c(=O)c(C)nc3cnc(Oc4ccccc4)nc32)cc1 | . | . | . | . | 1%[60.1 µM] | .
CC(OC(=O)Cc1ccccc1F)C(=O)Nc1ccc(Cl)cn1 (configuration not stated) | 40% | 3% | . | -20% | -3% | .
Cc1nc(SCC(=O)NCc2ccco2)c2c(C)c(C)sc2n1 | -4% | 9% | 3% | -4% | -1% | .
Cc1ccccc1NC(=O)CSc1[nH]c(=O)cc(C)c1C#N | -11% | ? | 3% | 20µM* | ? | ?
COc1ccc(C(=O)Nc2ccc(-c3nnc4n3CCCCC4)cc2)cc1OC | . | ? | 32µM* | 3% | ? | . | Pol kappa inh-2=17*
CCCOc1cc2c(C#N)c(N3CCCC3)nc(N)c2c(N)n1 | . | ? | . | 45µM* | -24% | ?
O=C(NCCc1ccccc1)C(=O)NCC(c1cccs1)S(=O)(=O)c1cccs1 (configuration not stated) | . | -3% | 10% | -10% | -13%[60.1 µM] | .
O=C(Nc1nnc(S(=O)(=O)N2CCCc3ccccc32)s1)c1ccccc1 | . | 23% | ? | ? | -9% | .
Cc1nc(NCCc2ccc(S(N)(=O)=O)cc2)c2c3c(sc2n1)CCC3 | . | -8%[58.9 µM] | -22% | -4% | -13% | .
COc1cc(NC(=O)Cn2ccn(-c3cc(C)cc(C)c3)c(=O)c2=O)cc(OC)c1 | . | 24% | 2% | -17% | 5% | .
CS(=O)(=O)C1=NSC2=NC(=O)/C(=C\c3cccn3-c3ccc(Cl)cc3)C(=N)N21 | -25% | ? | 22µM* | 22µM* | -40% | ?
CCOC(=O)c1ccc(NC2=CC(=O)C(=O)c3ccccc32)cc1 | -21% | ? | 3% | 35µM* | -6% | ?
COc1ccc(-c2cc(C(F)(F)F)nc(SCCC(=O)Nc3c(C)cccc3C)n2)cc1 | . | 25% | 1% | -5% | 3% | .
Cc1cccc(NC(=O)C(=O)NCC(c2cccnc2)N2CCc3ccccc3C2)c1C (configuration not stated) | . | -8% | -2% | -19% | -7% | .
Cc1cccc(NC(=O)Cn2cc(C(=O)C3CCCCC3)c3ccccc32)c1C | . | -3% | 29% | -3% | -20% | .
CC(=O)c1ccc(-n2c(CCC(=O)O)ccc2-c2cccs2)cc1 | -10% | ? | ? | ? | -17% | .
COc1ccccc1N1C(=N)S/C(=C\c2ccc(-c3ccccc3C(=O)O)o2)C1=O | ? | 20µM* | 79µM* | 14µM* | 50µM* | 30* | Pol kappa inh-2=19*
Cc1ccc(-n2nc3ccc(NC(=O)/C=C/c4ccco4)cc3n2)cc1 | ? | 25µM* | 32µM* | ? | ? | ?
CC(=C/c1ccco1)/C=N/NC(=O)Cc1cccn1C | -18% | 56µM* | 9% | ? | ? | . | Pol kappa inh-2=42*
SMILES | L3MBTL1 block | POLI inh | POLB inh | Pol eta inh-1 | Pol kappa inh-1 | Pol eta inh-2 | others
Cc1ccc(/C=c2\sc3nc(-c4cccnc4)nn3c2=O)cc1 | -8% | ? | ? | 10µM* | -21% | ?
COc1cccc(C(=O)Nc2cccc(OCc3cc(=O)n4cc(C)ccc4n3)c2)c1 | . | ? | 22% | -18% | -1%[60.1 µM] | .
CC(C)(C)C(=O)Nc1ccc2c(c1)C(=O)C(=O)c1ccccc1-2 | . | 1.4µM* | . | . | 4% | . | HEK293 viability=5.6µM*
Cc1c(Cl)cccc1NC(=O)CSc1sc2c(O)cc(=O)[nH]c2c1C#N | . | ? | 22% | -26% | -20% | .
Cc1cc(C(=O)Nc2nc(-c3ccccn3)cs2)ccc1[N+](=O)[O-] | . | 134% | 3% | -16% | -14% | .
NS(=O)(=O)c1ccc(-c2ccc(C=C3C(=O)c4ccccc4C3=O)o2)cc1 | 2% | ? | 25% | -2% | 5% | .
COc1ccccc1OCC(=O)N(Cc1ccc(N(C)C)cc1)CC1CCCO1 (configuration not stated) | . | -3% | 3% | -21% | 6% | .
CS(=O)(=O)c1ccc(C(=O)Nc2nc(-c3ccco3)c(-c3ccco3)s2)cc1 | 7.1µM* | 1.6µM* | . | 5µM* | 3.2µM* | 43*
COc1ccc2cc(-c3nc4ccc(C(=O)O)cc4[nH]3)c(=O)oc2c1 | . | ? | ? | 45µM* | -8%[60.1 µM] | ? | Pol kappa inh-2=21*
CSc1ccccc1NC(=O)c1cc2ncc(Br)cn2n1 | -4%[11.4 µM] | -83% | ? | 45µM* | ? | ?
COc1ccc(-c2nn(CCC(=O)O)cc2/C=C2\SC(N)=NC2=O)cc1 | -15% | -18% | 9% | 5.6µM* | 79µM* | 27* | Pol kappa inh-2=21*
COc1ccc(NC(=O)C2CCN(S(=O)(=O)c3ccc4c(c3)CCCC(=O)N4)CC2)cc1OC | . | 15% | 9% | -13% | -2% | .
O=C(c1cc2c(s1)CCCC2)N1CCN(Cc2ccc3c(c2)OCO3)CC1 | -3% | ? | 9% | -17% | -2% | .
Cc1ccc(S(=O)(=O)n2ccc3c(OCCOCCNCc4ccc(F)cc4)cccc32)cc1 | . | 128% | 0% | -22% | -4% | .
Cn1nc(C(=O)Nc2ccc(S(=O)(=O)N3CCCC3)cc2)ccc1=O | . | 14% | -11% | 2% | -4% | .
